# Assay results published in PubChem BioAssay (NCI).
# This is part of a sample that, as a whole, favours compounds with a hit. Of some 83,000 tested, about 20% had one in any assay.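 Values shown are percent growth following 48 h exposure of cells in 96-well plates to a single concentration of compound; below 10 was considered active.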 Unmarked numbers belong to inactive results. The source made the active and inactive calls.
# Tested on: SK-MEL-5 melanoma
# Assay: NCI-60 one-dose screen, 48 h (100 = growth as untreated, 0 = no growth, -100 = all killed)
# Details: 10 µM
# Procedure: Growth inhibition of the SK-MEL-5 human tumor cell line is measured as a screen for anti-cancer activity. Cells are grown in 96 well plates and exposed to the test compound for 48 hours. Compounds are tested at a single concentration, which is 10^-5 M for most compounds. The reported endpoint is percent growth (GI% or GIPRCNT), where numbers from 0 - 100% represent growth inhibition, and numbers from -100% - 0 represent cell death. For example, a value of 40 represents 60% growth inhibition. A value of 0 means no net growth occurred over the course of the experiment. A value of -40 indicates 40% of cells at the beginning of the experiment died by the end of the experiment. A value of -100 means all cells are dead at the end of the experiment.
# NCI-60 Human Tumor Cell Lines Screen was performed using the standard one-dose NCI protocol, which is described in more detail at https://dtp.cancer.gov/discovery_development/nci-60/default.htm.
# Compounds with GIPRCNT values below 10 were considered active. Activity score was based on GIPRCNT using the following formula: […]
# Score is 0 for GIPRCNT values of 100 or above, 50 for GIPRCNT values of 0, and 100 for GIPRCNT values of -100.
row,Structure (SMILES),growth
1,O=C(Nc1cccc(C(F)(F)F)c1)C(Cl)Cl,103%
2,Cc1ccc(/C(CS(=O)(=O)c2ccc(C)cc2)=N\O)cc1,98.9%
3,CCCc1c(CC)c(=N)c2ccccc2n1C,19.2%
4,COc1ccc(/C=C2\SC(=S)N(CCCN3CCOCC3)C2=O)c(OC)c1,90%
5,CC(C)C[C@H](NC(=O)Cn1ccc2ccccc2c1=O)B(O)O,37.9%
6,O=c1c2cccc3c(Nc4ccc(Br)cn4)ccc(c32)c2nc3ccccc3n12,76.2%
7,COC(=O)c1ccc(Cn2ccc(=O)[nH]c2=O)cc1,109%
8,CCN(CC)CC(O)CNc1ccnc2cc(Cl)c(Cl)cc12 (stereo not given),84.7%
9,Nc1nsc(C(=O)c2ccc(O)cc2)n1,97.9%
10,COc1ccc(C2=NNC(c3sc(Cl)nc3Cl)C2)cc1 (stereo not given),54.6%
11,Cc1nn2c(/C=C3/C(=O)Nc4ccc(Cl)cc43)c(-c3ccccc3)nc2s1,26.3%
12,Cc1ccc(-n2c(-c3cc4c([nH]c5ccccc54)c(-c4cccc(O)c4)n3)n[nH]c2=S)cc1,-17.5% (active)
13,Cc1cc2cc3c(=O)[nH]c(=O)cc-3n(CC(O)C(O)C(O)CO)c2cc1C (stereo not given),110%
14,COc1ccc(Nc2nc(NCc3ccccc3)c3ccccc3n2)cc1,63.9%
15,CCCCCCCCCCSC(=N)N (tested in a mixture with another compound),80.5%
16,COc1ccc(/C(=C/c2cc(OC)c(OC)cc2[N+](=O)[O-])C(=O)O)cc1,110%
17,NC1CCC(Nc2nc(NCc3ccc(-c4ccccc4O)nc3)c3ncn(C4CCCC4)c3n2)CC1 (stereo not given),-94.1% (active)
18,O=C(OCc1ncc(-c2ccc(C(F)(F)F)cc2)c(NC2CCCCCC2)n1)c1c(F)c(F)c(F)c(F)c1F,36.4%
19,O=C(Nc1ccc(Oc2ccc(Nc3nc4ccccc4s3)cc2)cc1)Nc1ccc(Cl)c(Cl)c1,34.3%
20,COc1ccc(Cn2cc3c(c2-c2ccccc2)CC(C)(C)c2cnoc2-3)cc1,13.1%

row,Structure (SMILES),growth
1,Nc1ccccc1NC(=O)CCCCCCC(=O)Nc1ccc2c(c1)/C(=C/c1ccc[nH]1)C(=O)N2,55.1%
2,CCOC(=O)C(CCC1=NC(C)(C)CC(C)O1)C(=O)OCC (stereo not given),108%
3,CCCN(CCC)CCCNC(=O)c1cc2c(-c3ccc(OC)c(OC)c3)nn(C)c2s1,-60.8% (active)
4,COc1cc(Cn2c(-c3ccccc3)c(Cl)c3c2-c2oncc2CC3)cc(OC)c1,109%
5,CCn1nc(-c2ccc(C(=O)OC)cc2)nc2c(=O)n(C)c(=O)nc1-2,87%
6,COc1cc(Cn2c(-c3ccccc3)cc3c2-c2oncc2CC3)cc(OC)c1,5.07% (active)
7,COc1cccc(C(=O)NNc2nc(N3CCN(C4CCCCC4)CC3)nc(N3CCN(C(c4ccccc4)c4ccccc4)CC3)n2)c1,-85.1% (active)
8,Fc1cc(-c2ncc(-c3cc(F)c(F)c(F)c3)c(NC3CCCCCC3)n2)cc(F)c1F,98.1%
9,CCCCC(=O)N(c1ccc(Nc2c3ccccc3nc3cc([N+](=O)[O-])ccc23)cc1)S(C)(=O)=O,69%
10,COc1ccc(C2C=C(c3ccc(Cl)cc3)N=C3SC=CN32)c(Br)c1 (stereo not given),88.6%
11,CN(C)Cc1cccs1,90%
12,Cc1c(C(=O)N[C@H](CO)Cc2ccccc2)[nH]c2ccc(Cl)cc2c1=O,99%
13,O=[N+]([O-])c1ccc(S(=O)(=O)OCCCCOS(=O)(=O)c2ccc([N+](=O)[O-])cc2)cc1,100%
14,NC(=O)C12C(=O)NC(=O)C1(C(=O)O)C21CCCC1 (stereo not given),106%
15,CCCCCCCCCCCCc1ccc(C(=O)/C=C/C(=O)O)cc1,92.1%
16,O=C(CCc1ccccc1)N1CCN(C(=O)CCc2ccccc2)CC1,105%
17,CC(C)=C1CCC(C)C/C1=N\N=C(N)N (stereo not given),98.6%
18,Cc1ccc(Cl)cc1Nc1nc(C(F)(F)F)ccc1C(=O)N/N=C/c1c(Cl)cccc1Cl,-74.4% (active)
19,CC(C)(C)c1ccc(OCCCCCCN2CCNCC2)cc1,50.4%
20,COc1cc2nc(Sc3sc(N)nc3C)n(-c3ccc(Oc4ccccc4)cc3)c(=O)c2cc1OC,76.8%
